# Bioassay records: PubChem, National Center for Advancing Translational Sciences (NCATS)
# Marburg entry: Marburg virus entry inhibition; AID 720532; Potency, µM (titrated, usually from 49.2 µM), for inactives: at the highest dose activity change, negative = inhibition, hits mostly inhibitors; 18,000 tested, 6.5% active; Marburg virus pseudotype entry/binding inhibition, cell-based
# LASV entry inh: inhibitors of Lassa virus binding or entry into cells | Potency, µM (highest dose often 49.2 µM), inactives show at the top dose activity change, negative = inhibition, actives largely listed as inhibitors | 18,000 tested, 4.1% active | Lassa virus pseudotyped entry inhibition, cell-based qHTS
# * = called active by the depositor; u = inconclusive; x = no result shown; ! = a repeat was not active; [ ] = dose if it differs, or a comment. Compounds with a hit are over-represented: about 8.6% of the library has one in this group of screens. The call rests on the fitted dose curve; tested in HEK293 cells. On the % scale 0 is the no-effect control and ±100 the full control effect; potency means the concentration at half of the fitted maximal effect.
SMILES,Marburg entry,LASV entry inh
C[C@H]1CC[C@H]2C(=O)N(Cc3ccccc3)C[C@@H](O)CN2[C@H]1c1ccc(Br)cc1,-33%[8.59 µM],7%[8.59 µM]
CC1OC(O[C@@H]2C(O)CC(O[C@@H]3C(O)C[C@@H](OC4CC[C@]5(C)[C@H](CC[C@H]6[C@@H]5CC[C@]5(C)C(C7=CC(=O)OC7)C(O)C[C@@]65O)C4)OC3C)OC2C)CC(O)C1O (stereo partly specified),0.63µM*,5µM*
CCCCOc1cc(C(=O)OCCN(CC)CC)ccc1N,-16%[17.8 µM],-15%[17.8 µM]
COC(=O)C1=C(C(=O)OC)[C@@H]2N(C)c3ccccc3[C@@]23C[C@@H](CO)N(C(=O)NC2CCCCC2)C3=N1,-2%[8.59 µM],-3%[8.59 µM]
O=C1NC(=O)c2cc(Nc3ccccc3)c(Nc3ccccc3)cc21,u,11µM*
CCOC(=O)C1Oc2ccccc2C(C(=O)OC)=C1C(=O)OC (stereo unspecified),11%,-5%
O=S(=O)(N[C@@H](CO)Cc1ccccc1)c1cc(Cl)ccc1F,29%,10%
CN1CCN(CCCN2c3ccccc3Sc3ccccc32)CC1,14µM*,u
CCN(CC)C(=O)c1cc(S(=O)(=O)Cc2ccccc2)c(N2CCC(c3ccccc3)CC2)cc1N(CC)CCN(C)C,5µM*,14µM*
COc1cc(O)c(C(=O)C=Cc2ccc3c(c2)OCO3)c(OC)c1,10%[8.59 µM],12%[8.59 µM]
Oc1ccc(Cl)cc1Cc1ccccc1,-16%[107 µM],25µM*
CC(C)CNC(=O)c1cn(C2CCN(Cc3nc4ccccc4s3)CC2)nn1,2.8µM*,-5%
CCN(CCNC(=O)[C@H]1C=C(OC)C(=O)C[C@H](c2ccccc2)[C@@H]1C)C(C)=O,-18%[8.59 µM],3%[8.59 µM]
CC(=O)Nc1ccc(OCCOCCOc2ccc(NC(C)=O)cc2)cc1,4%,u
CCCCCCCc1cc2ccccc2c2c(C(=O)OC)c(C)c(C(=O)OC)n12,38%[8.59 µM],13%[8.59 µM]
CNc1cc(OC)c(C(=O)N[C@H]2CCN(Cc3ccccc3)[C@H]2C)cc1Cl,18µM*,u
Cc1cc(O)cc(C)c1C=Cc1cncc(C(=O)OC(C)(C)C)c1,-49%,x
OCCOCCN1CCN(Cc2cccc(Oc3ccccc3)c2)CC1,-28%,0%
CCC(=O)O[C@]1(C(=O)CCl)[C@@H](C)C[C@H]2[C@@H]3CCC4=CC(=O)C=C[C@]4(C)[C@@]3(F)[C@@H](O)C[C@@]21C,u,-26%
O=C1CSC2(CCN(CCCN3c4ccccc4Sc4ccc(Cl)cc43)CC2)N1,22µM*,u
CCON=O,-18%,10µM*
CCOC(=O)OC[C@H]1O[C@H](c2cc(C)cc(C)c2)C=C[C@H]1OC(=O)OCC,2%[8.59 µM],4%[8.59 µM]
CCOC(=O)C1=CN(CCC=C(C)C)C(=O)N(C(C)=O)C1c1ccccc1 (stereo unspecified),57%[8.59 µM],-30%[8.59 µM]
CCOc1ccc(/C=C/C(=O)c2cccs2)cc1,6%,14%
O=S1(=O)c2cccc(Cl)c2OC[C@H](c2ccccc2)N1Cc1cccc(Cl)c1,u,-17%
SMILES,Marburg entry,LASV entry inh
COc1ccc(-c2ccncc2)cc1C(N)=O,u,-14%
COC[C@H](c1ccc(C(F)(F)F)cc1)N1CCN(C2(C)CCN(C(=O)c3c(C)ncnc3C)CC2)C[C@H]1C,-15%,-21%
COc1ccc(C2CC(=O)c3ccc(OC)cc3O2)cc1 (stereo unspecified),-5%,2%
C[C@H](CO)NS(=O)(=O)c1cccc(Cl)c1F,19%,14%
c1ccc(CN(CC2=NCCN2)c2ccccc2)cc1,u,-4%
COc1cc2c3cc1Oc1cc(ccc1O)CC1c4c(cc(OC)c(O)c4Oc4ccc(cc4)CC3N(C)CC2)CC[N+]1(C)C (stereo unspecified),-4%,2%
O=c1cc(-c2ccccc2)oc2cc(O[C@@H]3O[C@H](CO)[C@@H](O)[C@H](O)[C@H]3O)c(O)c(O)c12,3.5µM*,-22%
CCCC[C@@H](C)/C=C(C)/C=C(\C)C(=O)NC1=C[C@@](O)(/C=C/C=C/C=C/C(=O)NC2=C(O)CCC2=O)[C@@H]2O[C@@H]2C1=O,5.6µM*,16µM*
CC(=O)O[C@H]1C[C@@H](O[C@@H]2[C@H](C)O[C@H](O[C@@H]3[C@H](C)O[C@H](O[C@@H]4CC[C@@]5(C)[C@@H](CC[C@]6(C)[C@]5(C)C[C@H](O)[C@]5(C)[C@@H](C7=CC(=O)OC7)CC[C@@]56O)C4)C[C@@H]3O)C[C@@H]2O)O[C@@H](C)[C@H]1O[C@H]1O[C@@H](CO)[C@@H](O)[C@@H](O)[C@@H]1O,0.89µM*,0.89µM*
COC(=O)N[C@@H](c1ccccc1)[C@]1(C(C)=O)CCCC1=O,-4%[8.59 µM],10%[8.59 µM]
O=C(C1CCCCC1)N1C[C@@H](O)[C@@H](n2cc(C3CC3)nn2)C[C@@H]1c1ccccc1,-11%,u
CC(=O)OC1CC2C(C)(C)C(O)CC[C@@]2(C)C2CC[C@@]3(C)C(c4ccoc4)OC(=O)C4OC43[C@]12C (stereo partly specified),u,-8%
C=C=CCCN1C(=O)NC(c2ccccc2)C(C(=O)OC)=C1C (stereo unspecified),-18%[8.59 µM],5%[8.59 µM]
Fc1ccc(-c2ncn(C3CCNCC3)c2-c2ccnc(Oc3ccc4c(c3)OCO4)n2)cc1,6.3µM*,u
C[C@@H]1C[C@@H]([C@H](O)CC2CC(=O)NC(=O)C2)C(=O)[C@@H](C)C1,3.2µM*,2.8µM*
CC[C@@]1(O)C(=O)OCc2c1cc1n(c2=O)Cc2cc3ccccc3nc2-1,2.2µM*,u
CCOC(=O)N1CCC(=C2c3ccc(Cl)cc3CCc3cccnc32)CC1,-17%,32µM*!
NC12CC3CC(CC(C3)C1)C2,32µM*!,1%
COc1ccc(O[C@H]2C=C[C@@H](c3ccccc3)O[C@H]2COC(=O)CCC(C)=NO[C@@H]2O[C@H](COC(C)=O)[C@@H](OC(C)=O)[C@H](OC(C)=O)[C@@H]2OC(C)=O)cc1,-23%[8.59 µM],7%[8.59 µM]
O[C@@](CCN1CCCCC1)(c1ccccc1)[C@@H]1C[C@H]2C=C[C@@H]1C2,u,-10%[17.8 µM]
CCCNC(=O)OC[C@H]1O[C@H](CCON=C2C[C@@H](O)[C@@H](O)[C@@H]3[C@H]4C(=O)N(CC)C(=O)[C@@H]4CC[C@H]23)C=C[C@H]1Oc1ccc(OC)cc1,0%[8.59 µM],-3%[8.59 µM]
CC[C@H](C)[C@H]1O[C@]2(CC[C@@H]1C)C[C@@H]1C[C@@H](C/C=C(\C)[C@@H](O[C@H]3C[C@H](OC)[C@@H](O[C@H]4C[C@H](OC)[C@@H](O)[C@H](C)O4)[C@H](C)O3)[C@@H](C)/C=C/C=C3\CO[C@@H]4[C@H](O)C(C)=C[C@@H](C(=O)O1)[C@]34O)O2,u,14µM*
COc1ccc(O)c(CN2CCC3(CC2)c2ccccc2[C@@H](NC(=O)c2cccc(F)c2)[C@@H]3OC)c1,u,-28%
C[C@@H]1O[C@H](O[C@@H]2[C@H](C)O[C@H](O[C@@H]3[C@H](C)O[C@H](O[C@H]4CC[C@]5(C)[C@@H](CC[C@@H]6[C@H]5C[C@@H](O)[C@]5(C)[C@@H](C7=CC(=O)OC7)CC[C@]65O)C4)C[C@@H]3O)C[C@@H]2O)C[C@H](O)[C@@H]1O,0.89µM*,0.13µM*
CCCCCCN1C[C@H](O)[C@@H](n2cc(C3CC3)nn2)C[C@H]1c1ccc(C)cc1,u,-6%
CCCCCC(=O)N1C[C@H](n2cc(C3CC3)nn2)[C@@H](O)C[C@H]1c1ccccc1,23%,-17%
